Assay outcomes deposited in PubChem by National Center for Advancing Translational Sciences (NCATS).
SW480 rereplic – induces DNA re-replication in SW480 colon adenocarcinoma cells. SW480 DNA re-replication, Hoechst DNA content imaging, 48 h. Potency, µM (doses to about 46.1 µM), without a hit: top-dose re-replication activation, usual class: activators. hit rate 1.8% among 340,000. AID 624297; note: % of control where 0% means no effect; nearly all actives have a fitted effect of over 55% in size
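DNA re-replication was detected as more nuclei of elevated Hoechst intensity after 48 hr exposure to compound (23 nL pinned per well of 250 cells).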
VP16 counter – counter-screen for ROR gamma inhibitors: Gal4-VP16 reporter. Drosophila S2 Gal4-VP16 UAS-luciferase, luminescence, 20 h. Potency, µM (doses to about 53.6 µM), for the others: at the highest dose activity, negative = inhibition, most hits filed as inhibitors. hit rate 3.5% among 310,000;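 note: Gal4-VP16 expression switched on by copper sulfate through the metallothionein promoter; % is set by controls: 0 for no effect and ±100 for the full control effect; nearly all actives have a fitted effect of over 50% in size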
MCF10A rereplic – inducers of DNA re-replication in MCF 10A breast cells; MCF 10A DNA re-replication, Hoechst nuclear intensity, 48 h; Potency, µM (top dose mostly 46.1 µM), inactives show top-dose activity, positive = re-replication, usual class: activators; hit rate 2.9% among 350,000; AID 624296; note: % of control where 0% means no effect; nearly all actives have a fitted effect of over 50% in size
KB-V1 MDR tox – KB-V1 MDR subline cytotoxicity | AID 1347076 | Potency, µM (doses to about 46.1 µM), hits mostly cytotoxic | hit rate 3.4% among 400,000 | KB-V1 MDR cells viability, CellTiter-Glo, 72 h; note: % is set by controls: 0 for no effect and ±100 for the full control effect; nearly all actives have a fitted effect of over 60% in size
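qHTS viability screen in drug-selected KB-V1 MDR cells: 72 h compound treatment at 37 degrees C, ATP luminescence end point.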
KB-3-1 cytotox – KB-3-1 parental cell cytotoxicity. AID 1347075. Potency, µM (titrated, usually from 46.1 µM), most hits filed as cytotoxic. KB-3-1 viability, CellTiter-Glo ATP luminescence, 72 h. hit rate 1.4% among 400,000; note: % is set by controls: 0 for no effect and ±100 for the full control effect; nearly all actives have a fitted effect of over 60% in size
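72 h, 37 °C compound treatment of KB-3-1 parental cells; CellTiter-Glo added, 10 min, luminescence read. Data corrected against DMSO-only plates and normalized before curve fitting.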
RORgamma inh – blocks mouse ROR gamma transcriptional activity | P51450 | Potency, µM (top dose mostly 53.6 µM), for inactives: at the highest dose activity change, negative = inhibition, usual class: inhibitors | Drosophila S2 Gal4-RORgamma UAS-luciferase reporter, 20 h | hit rate 5.4% among 310,000; note: % is set by controls: 0 for no effect and ±100 for the full control effect; nearly all actives have a fitted effect of over 60% in size
Target sequence (P51450 whole entry, looked up, the tested form may be a part): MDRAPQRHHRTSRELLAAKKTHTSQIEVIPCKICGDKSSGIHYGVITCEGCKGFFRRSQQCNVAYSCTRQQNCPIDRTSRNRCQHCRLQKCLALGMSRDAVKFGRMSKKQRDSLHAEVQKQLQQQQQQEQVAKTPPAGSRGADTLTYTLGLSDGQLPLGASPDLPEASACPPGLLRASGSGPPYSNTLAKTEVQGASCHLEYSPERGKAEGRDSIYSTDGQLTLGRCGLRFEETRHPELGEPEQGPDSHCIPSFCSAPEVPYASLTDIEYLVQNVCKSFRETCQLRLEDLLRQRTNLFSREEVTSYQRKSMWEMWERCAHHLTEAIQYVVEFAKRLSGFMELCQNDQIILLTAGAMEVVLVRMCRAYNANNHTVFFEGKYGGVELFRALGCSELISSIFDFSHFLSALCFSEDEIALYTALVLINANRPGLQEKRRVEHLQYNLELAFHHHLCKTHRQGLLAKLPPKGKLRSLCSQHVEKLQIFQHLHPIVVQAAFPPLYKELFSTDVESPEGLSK
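Schneider cells (Drosophila), stable Gal4 DBD–ROR gamma + UAS-luc; 1 hr cmpd preincubation; Cu2+ induction 700 uM final; 20 hr ambient; luminescence.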
* = called active by the depositor; [ ] = remark or other dose. An excerpt weighted towards active compounds, which were near 10% of everything screened. Calls come from the whole dose curve; as a rule, active = well fitted curve in the direction sought with a large enough effect; inconclusive = small, poorly fitted or top-dose-only effect, or another doubt; inactive = no such curve, though single readings can be large; an effect the other way counts as inactive or inconclusive. Potency is the fitted concentration of half-maximal effect.

CCOc1ccc(OCC)c(NC(=O)C2CCCN(S(=O)(=O)c3cc(Br)cc4c3N(C(=O)CC)CC4)C2)c1 (stereo not given) was read as KB-V1 MDR tox inactive and KB-3-1 cytotox inactive.
For Cn1cc(CN(CCCN2CCOCC2)C(=S)Nc2cccc(Cl)c2)c2ccccc21 the results were SW480 rereplic 16µM*, VP16 counter inconclusive, MCF10A rereplic 23µM*, KB-V1 MDR tox inactive, KB-3-1 cytotox inactive and RORgamma inh inconclusive.
`CC1=C(c2ccc(NN=C(C#N)C#N)cc2)NNC(=O)C1` gave SW480 rereplic inconclusive, VP16 counter inconclusive, MCF10A rereplic 1% and RORgamma inh 22µM*.
For C=C1C=CS(=O)(=O)N(C(C)C(=O)OC)C1 (stereo not given) the results were VP16 counter -4% and RORgamma inh -16%.
`COc1ccc(/C=C/C(=O)c2ccc(O)cc2)cc1CN1CCOCC1` gave SW480 rereplic inconclusive, VP16 counter -2%, MCF10A rereplic inconclusive, KB-V1 MDR tox inconclusive, KB-3-1 cytotox 16µM* and RORgamma inh 38%.
`COc1ccc(Cl)c(Cn2c(NCc3ccco3)nc3c2c(=O)n(C)c(=O)n3C)c1` gave SW480 rereplic -1%, VP16 counter 0.0089µM*, MCF10A rereplic 14%, KB-V1 MDR tox inconclusive, KB-3-1 cytotox inactive and RORgamma inh -43%.
Screening CCCCC/C=C\C/C=C\C/C=C\C/C=C\CCCC(=O)O[C@@H](CO)COCCCCCCCCCCCCCCCC returned VP16 counter -16% and RORgamma inh -4%.
S=C(Nc1ccc(Cl)cc1)N(CCCN1CCOCC1)Cc1cccs1 was read as SW480 rereplic -1%, VP16 counter 10%, MCF10A rereplic 1%, KB-V1 MDR tox inconclusive, KB-3-1 cytotox inactive and RORgamma inh 13µM*.
Screening CC(=O)Nc1ccc(S(=O)(=O)N2CCC(c3nnc(-c4ccc(C)cc4)o3)CC2)cc1 returned SW480 rereplic 1%, VP16 counter inconclusive, MCF10A rereplic 18%, KB-V1 MDR tox inactive, KB-3-1 cytotox inactive and RORgamma inh 14µM*.
For CCOC(=O)c1c(NC(=O)c2ccoc2C)sc2c1CCC2 the results were SW480 rereplic 6%, VP16 counter 8%, MCF10A rereplic inconclusive, KB-V1 MDR tox 21µM*, KB-3-1 cytotox inactive and RORgamma inh 9%.
For COc1ccc(NC(=S)N2CCN(C/C=C/c3ccccc3)CC2)cc1OC the results were SW480 rereplic 1%[9.22 µM], VP16 counter 8%, MCF10A rereplic 9%, KB-V1 MDR tox inactive, KB-3-1 cytotox inactive and RORgamma inh 10µM*.
For Cc1cccnc1NC(=S)NCc1ccco1 the results were SW480 rereplic -1%, VP16 counter inconclusive, MCF10A rereplic -18%, KB-V1 MDR tox inactive, KB-3-1 cytotox inactive and RORgamma inh 2µM*.
Screening CCOc1ccc(C(=O)Nc2ccc3nc(Nc4cccc(C(F)(F)F)c4)cc(C)c3c2)cc1OCC returned KB-V1 MDR tox inactive and KB-3-1 cytotox inactive.
CC(=O)NC12CC3CC(C1)CC(C(=O)Nc1ccc(C)c(S(=O)(=O)N4CCCCCC4)c1)(C3)C2 was read as SW480 rereplic 2%, MCF10A rereplic 5%, KB-V1 MDR tox 21µM* and KB-3-1 cytotox inconclusive.
Cc1cccc(N2CCN(C(=S)Nc3ccc4nc5n(c(=O)c4c3)CCCCC5)CC2)c1C was read as SW480 rereplic inconclusive, VP16 counter -7%, MCF10A rereplic 23µM*, KB-V1 MDR tox inconclusive, KB-3-1 cytotox inconclusive and RORgamma inh 35%.
`C=CCN(CC=C)Cc1nc(N)nc(Nc2ccccc2C)n1` gave SW480 rereplic 18%, VP16 counter -8%, MCF10A rereplic 1%, KB-V1 MDR tox inactive, KB-3-1 cytotox inactive and RORgamma inh 13µM*.
`Cc1cccc(-n2nc3c(c2NC(=O)c2ccc(Br)o2)CSC3)c1` gave SW480 rereplic 0%, VP16 counter 16%, MCF10A rereplic -7%, KB-V1 MDR tox inactive, KB-3-1 cytotox inactive and RORgamma inh 3.2µM*.
`CC(C)(C)OC(=O)N(Cc1ccccc1)Cc1ccccc1OCc1cccc(NC(=O)C2CC2)c1` gave SW480 rereplic inconclusive, MCF10A rereplic 15µM*, KB-V1 MDR tox inconclusive and KB-3-1 cytotox inactive.
Screening CC(C)c1cc(C(=O)OCC(=O)NC(=O)NCc2ccco2)c(O)c(C(C)C)c1 returned SW480 rereplic 8%, VP16 counter inconclusive, MCF10A rereplic 16µM*, KB-V1 MDR tox inconclusive, KB-3-1 cytotox inconclusive and RORgamma inh inconclusive.
Screening CCCC(=O)NC(=S)Nc1ccccc1OC returned SW480 rereplic 8%, VP16 counter inconclusive, MCF10A rereplic -2%, KB-V1 MDR tox inactive, KB-3-1 cytotox inactive and RORgamma inh 10µM*.
O=c1[nH]c2ccccc2c2oc(CCl)nc12 was read as SW480 rereplic -5%, VP16 counter -5%, MCF10A rereplic 21µM*, KB-V1 MDR tox inconclusive, KB-3-1 cytotox inactive and RORgamma inh 18%.
`COc1cc(/C=C2\SC(=S)N(CCC(=O)NC3CCCC3)C2=O)cc(OC)c1OC` gave SW480 rereplic 1%, VP16 counter inconclusive, MCF10A rereplic 8%, KB-V1 MDR tox inactive, KB-3-1 cytotox inconclusive and RORgamma inh -57%.
`Cc1nc(-c2ccccc2)sc1CCNC(=O)C(=O)Nc1ccc2c(c1)OCO2` gave KB-V1 MDR tox inactive and KB-3-1 cytotox inconclusive.
O=C1C=C(Nc2ccc(Cl)cc2)CC(c2ccc(Cl)cc2)C1 (stereo not given) was read as SW480 rereplic 3%, VP16 counter -15%, MCF10A rereplic -13%, KB-V1 MDR tox 23µM*, KB-3-1 cytotox inactive and RORgamma inh inconclusive.
Screening CC1=NN(c2ccc(C)cc2)C(=O)/C1=C\C=C\c1ccccc1 returned SW480 rereplic -7%, VP16 counter inconclusive, MCF10A rereplic inconclusive, KB-V1 MDR tox inconclusive, KB-3-1 cytotox inactive and RORgamma inh inconclusive.
`O=c1c2ccccc2sc2nc(CCl)nn12` gave SW480 rereplic -2%, MCF10A rereplic inconclusive, KB-V1 MDR tox inconclusive and KB-3-1 cytotox 6.5µM*.
Screening CC1=C(C(=O)OC2CCCC2)C(c2ccc(F)cc2F)CC(=O)N1 (stereo not given) returned KB-V1 MDR tox inactive and KB-3-1 cytotox inactive.
Screening N#CC1=C(SCC(=O)c2cc3ccccc3oc2=O)NC(=O)C(C#N)C12CCCC2 (stereo not given) returned SW480 rereplic -3%, VP16 counter 4%[0.365 µM], MCF10A rereplic 2%, KB-V1 MDR tox inactive, KB-3-1 cytotox inactive and RORgamma inh 44%.
Screening Cn1c(O)c(N=NC(=O)C2COc3ccccc3O2)c2ccccc21 (stereo not given) returned SW480 rereplic -13%, VP16 counter -3%, MCF10A rereplic 0%, KB-V1 MDR tox inactive, KB-3-1 cytotox inactive and RORgamma inh 30%.
